This is an account of results in PubChem BioAssay AID493034 (The Scripps Research Institute Molecular Screening Center, 2011).

The campaign covered roughly 2,400 compounds. About 2,200 (92%) were called active. The set was probably picked from earlier hits. This is one part of the list. A number with no mark means an inactive call.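 The calls were made as follows: active = mean inhibition over triplicate runs exceeds the cutoff derived for the earlier primary screen (cut at about 25% in these data); inactive = the rest.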

The inhibition is how much of the control response was suppressed.

The target of the test is Platelet-activating factor acetylhydrolase IB subunit alpha2 (Homo sapiens) (UniProt P68402). As to the kind of experiment: PAFAH1B2 inhibitors, confirmation, biochemical, fluorescence polarization, FP-rhodamine probe, triplicate (AID 493034).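 Also: 0% = enzyme with DMSO and 100% = wells lacking PAFAH1B2 protein; inhibitors lower polarization by leaving the probe unbound.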 Particulars: recombinant PAFAH1B2, FP-rhodamine probe fluorescence polarization; at 3.39 µM; active compounds read high. On the technique in general: Fluorescence polarisation rises when a labelled molecule tumbles more slowly, as on binding a larger partner.
Sequence of Platelet-activating factor acetylhydrolase IB subunit alpha2 (Homo sapiens) (P68402 whole entry, looked up): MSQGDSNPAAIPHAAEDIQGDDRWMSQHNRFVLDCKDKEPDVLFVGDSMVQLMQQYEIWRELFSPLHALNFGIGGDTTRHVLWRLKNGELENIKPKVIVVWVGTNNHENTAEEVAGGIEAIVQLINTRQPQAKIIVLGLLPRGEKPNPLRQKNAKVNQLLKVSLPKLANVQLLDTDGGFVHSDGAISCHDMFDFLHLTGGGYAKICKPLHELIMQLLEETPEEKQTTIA
Turning to `C[C@H]1CN([C@@H](C)CO)C(=O)c2cccc(NC(=O)Nc3ccc(C(F)(F)F)cc3)c2O[C@@H]1CN(C)C(=O)Nc1ccc(F)cc1`, the inhibition is 57% (active).
The same measure for `O=C(CCc1ccc(O)cc1)c1c(O)cc(O)cc1O`: 22.2%.
The same measure for `CCn1cnc2cc(NCc3ccc(Cl)cc3)ccc21`: 20.5%.
The same measure for `O=C(O)CC/C(=C\c1ccc(N2CCCC2)c([N+](=O)[O-])c1)c1nc2ccccc2s1`: 84.2% (active); for `C=C[C@]1(C)C=C2CC[C@H]3[C@@](C)(CCC[C@@]3(C)C(=O)O)[C@@H]2CC1`: 30.9% (active).
In the case of `O=C1NCCOC(=O)[C@H](Cc2ccc(F)cc2)C/C=C\C[C@H]1CC(=O)N(CCO)Cc1ccccc1`, the inhibition is 14.8%.
The same measure for `O=C(CN1CCN(S(=O)(=O)c2ccc(Cl)cc2)CC1)c1ccc(O)c(O)c1`: 33.2% (active); for `Cc1cc(C)cc(NC(=O)Nc2ccc(-n3ccc(C(F)(F)F)n3)cc2)c1`: 0.5%.
The same measure for `O=C(CSc1ccccc1)NC(=O)NCc1ccccc1`: 21.7%.
Take `O=C(O)c1sccc1SCc1ccc(Cl)cc1Cl`: the inhibition was 22.4%.
The same measure for `O=C(CNC(=O)c1cccc(Br)c1)N/N=C/c1cc(Br)cc(Br)c1O`: 33.1% (active); for `CCOC(=O)N1CCN(C(=O)c2ccccc2NC(=O)COc2ccccc2)CC1`: 1.01%.
The same measure for `Cc1cccc(OCC(=O)NCC(=O)N/N=C/c2cc(Br)cc(Br)c2O)c1`: 19.1%; for `CCOc1cc(Br)cc(C(c2c(C(=O)O)[nH]c3ccccc23)c2c(C(=O)O)[nH]c3ccccc23)c1O`: 62.7% (active).
The same measure for `O=C(COC(=O)C12CC3CC(CC(Br)(C3)C1)C2)Nc1ccc2[nH]c(=O)[nH]c2c1`: 31.2% (active); for `Cc1ccc2[nH]c(C(=O)O)c(NC(=O)[C@@H]3C[C@@H]3c3ccccc3)c2c1`: 17.5%; for `O=C(COc1ccc(Cl)cc1)NNC(=O)C(=O)N1CCCCC1`: 19.2%.
`C[C@H](CO)N1C[C@H](C)[C@@H](CN(C)C(=O)Nc2ccc(C(F)(F)F)cc2)Oc2c(NC(=O)Nc3ccc(C(F)(F)F)cc3)cccc2C1=O`: the inhibition is 62.5% (active).
As for `COc1ccc2[nH]c(C(=O)NCCN3CCOCC3)cc2c1`, the inhibition is 6.21%.
As to `O=C(O)CN1C(=O)C2C3CC(C2C1=O)C1C(c2ccc(Cl)cc2)c2sc(=O)[nH]c2SC31` (stereo not drawn), the inhibition was 37.1% (active).
As to `Nc1nc(C2CCCCC2)cs1`, the inhibition is 55.7% (active).
The same measure for `CCOc1ccc2nc(NC(=O)CSc3nc(-c4ccccc4)c(C#N)c(=O)[nH]3)sc2c1`: 81.7% (active); for `CC12CC3CC(C)(C1)CC(C(=O)N1CCN(C(=O)c4ccco4)CC1)(C3)C2`: 16.1%; for `O=C(NCC(c1ccco1)N1CCCCC1)c1ccc(COc2ccc(Cl)cc2)cc1` (stereo not drawn): 20%.
The same measure for `CCOC(=O)c1sc(NC(=O)CN(CC(C)C)CC(C)C)c(C(=O)OCC)c1C`: 6.46%; for `N#Cc1c(NC(=O)C2CC=CCC2C(=O)O)sc2c1CCCCCC2` (stereo not drawn): 41.1% (active).
The same measure for `CC(C)(C)[C@H]1COC(=O)[C@@H](Cc2ccc(F)cc2)CC/C=C/C[C@@H](CC(=O)N[C@H](CO)Cc2ccccc2)C(=O)N1`: 26.6% (active); for `Cc1ccc(COc2ccc(/C=N/O)cc2)cc1`: 22.1%.
Consider `Clc1ccc(COc2cccc(CNCc3ccncc3)c2)cc1`, for which the inhibition was 19.2%.
Consider `Nc1scc(-c2ccncc2)c1Cl`, for which the inhibition was 91.5% (active).
The same measure for `Cc1ccc(-c2csc(N)n2)cc1`: 63.1% (active); for `CCN(c1ccccc1)S(=O)(=O)c1cc(C(=O)O)ccc1C`: 45.1% (active); for `Cc1ccc(S(=O)(=O)Oc2ccc(/C=C3/C(=N)N4C(=NC3=O)SN=C4S(C)(=O)=O)cc2)cc1`: 50% (active).
The same measure for `CN(Cc1ccccc1)C(=O)CN1CCN(S(=O)(=O)c2ccc(Cl)c(Cl)c2)CC1`: 22.8%; for `CC1(C)C(=O)N(c2ccccc2)C1c1ccccc1O` (stereo not drawn): 36.5% (active).
The same measure for `Nc1nn(S(=O)(=O)c2ccccc2)cc1-c1ccc([N+](=O)[O-])cc1`: 24%.
Turning to `CC(C)(C)CC(C)(C)c1ccc(O)c(CN2CCN(CCC#N)CC2)c1`, the inhibition is 32.4% (active).
For `CN(Cc1ccccc1)C(=O)COC(=O)C12CC3CC(CC(Br)(C3)C1)C2`, the inhibition was 28.4% (active).
The same measure for `COc1cccc(/C=N/N2CCN(c3ccc(Cl)cc3)CC2)c1OC`: 23.6%; for `NS(=O)(=O)c1cccc(NC(=O)CC23CC4CC(C2)CC(CC(=O)Nc2cccc(S(N)(=O)=O)c2)(C4)C3)c1`: 27.4% (active).
Take `CN(CC(=O)Nc1ccc(C#N)cc1)Cc1ccc(Cl)cc1`: the inhibition was 19.9%.
The same measure for `CCN1C(=O)N/C(=C/c2cc(C)n(Cc3ccccc3)c2C)C1=O`: 77.5% (active).
As for `S=c1[nH]nc(Cc2ccc(Br)cc2)n1/N=C/c1ccc(Cl)cc1`, the inhibition was 20%.
As for `Oc1[nH]c2ccc(Br)cc2c1N=Nc1nn[nH]n1`, the inhibition is 69.4% (active).
Turning to `N#CC1=C(N)c2ccccc2CC12CCCCC2`, the inhibition was 17.4%.
The same measure for `COc1ccccc1NC(=S)NCCc1ccc(Cl)cc1`: 25.7% (active); for `Cc1ccc(S(=O)(=O)N2[C@@H](c3ccc(Cl)cc3)C(C(=O)O)=CC[C@H]2c2ccc(C(C)C)cc2)cc1`: 95.9% (active); for `O=C(CNC(=O)OCc1ccccc1)Oc1cc2oc(=O)cc(-c3ccccc3)c2cc1Cl`: 50.6% (active).
Regarding `CCn1c(SCC(N)=O)nc2c(c1=O)C1(CCCC1)Cc1ccccc1-2`, the inhibition is 20.1%.
The same measure for `COc1oc(C(=O)NC2CCCCC2)c(-c2ccc(Cl)cc2)c1S(=O)(=O)c1ccccc1`: 11.3%; for `O=C(O)c1ccccc1C(=O)NCCc1c(C(=O)O)[nH]c2ccc(Cl)cc12`: 26% (active).
The same measure for `CC(Oc1ccc2c(-c3ccccc3)cc(=O)oc2c1)C(=O)N[C@H](Cc1c[nH]c2ccccc12)C(=O)O` (stereo partly drawn): 64.3% (active); for `N=c1c[n+](-c2ccc(Cl)cc2)[n-]o1`: 18.1%; for `CCCCCCCCCCS(=O)(=O)N/N=C/c1ccc([N+](=O)[O-])cc1`: 20.3%.
The same measure for `CC(C)(C)[C@H]1COC(=O)[C@@H](Cc2ccc(F)cc2)C/C=C\C[C@@H](CC(=O)N[C@@H](CO)Cc2ccccc2)C(=O)N1`: 32.7% (active); for `O=C1NC[C@@H](c2ccccc2)OC(=O)[C@H](Cc2ccc(F)cc2)CC/C=C/C[C@H]1CC(=O)N(CCO)Cc1ccccc1`: 52.6% (active); for `Cc1nc2ccccn2c1-c1ccnn1S(=O)(=O)c1ccc(F)cc1`: 22.7%.
In the case of `N=c1c(S(=O)(=O)c2ccc(Cl)cc2)cc2c(=O)n3ccccc3nc2n1CCN1CCOCC1`, the inhibition was 22.3%.
The same measure for `Clc1ccc(SCCCCn2ccnc2)cc1`: 62.5% (active).
The same measure for `Cc1ccc(NC(=O)CN(C)C(=O)c2ccc3[nH]c4c(c3c2)CC(C)CC4)cc1` (stereo not drawn): 47.5% (active); for `Cc1ccc(C)c(Cn2nnc3c(=O)[nH]c(C(=O)NCC4CCCO4)nc32)c1` (stereo not drawn): 5.01%.
The same measure for `COc1ccc(S(=O)(=O)Nc2ccc3c(c2)C(=O)N([C@H](C)CO)C[C@H](C)[C@@H](CN(C)S(=O)(=O)c2ccccc2)O3)cc1`: 22.7%.
On to `COc1cc(C(=O)O[C@H]2CC(C)=CC[C@@]3(C)CC[C@@](O)(C(C)C)[C@H]23)ccc1O`, for which the inhibition is 23.9%.
The same measure for `CC(C)(C)OC(=O)[C@H]1[C@H](c2ccc([N+](=O)[O-])cc2)C2(C(=O)c3ccccc3C2=O)C2c3ccccc3C=NN21` (stereo partly drawn): 73.7% (active); for `CC(C)(C)n1cnc2cc(NCc3ccc(Br)cc3)ccc21`: 35.2% (active).
The same measure for `C[C@H]1CCC[C@]2(C)C[C@H]3OC(=O)C(CN4CCCCCC4)[C@H]3C=C12` (stereo partly drawn): 17.8%.
The same measure for `CCCCCCCCCCCC(=O)O`: 21.5%; for `C=CCSc1n[nH]c2nc3c(c(=O)n12)C1(CCCC1)Cc1ccccc1-3`: 46.3% (active).
Regarding `COC(=O)c1sc(-c2ccc(Cl)cc2)cc1NC(=O)COCC(=O)O`, the inhibition was 11.5%.
The same measure for `O=C1OC[C@@H]2CCCN2C(=O)[C@@H](CC(=O)N(CCO)Cc2ccccc2)C/C=C\C[C@H]1Cc1ccc(F)cc1`: 29.1% (active); for `CC(NC(=O)c1cc2cc(Br)ccc2oc1=N)c1ccccc1` (stereo not drawn): 21.8%.
The same measure for `CC(Nc1ccc(Cl)cc1)c1cc(Cl)ccc1O` (stereo not drawn): 42.3% (active); for `Cc1ccc(-c2csc(NCCn3c(C)nc4cc(C(F)(F)F)ccc43)n2)cc1`: 23.5%; for `O=C(C[C@H]1C/C=C\C[C@@H](Cc2ccc(F)cc2)C(=O)OC[C@H]2CCCN2C1=O)N[C@@H](CO)Cc1ccccc1`: 35.2% (active).
Regarding `N#Cc1c(N)[nH]c2ccc(Sc3ccccc3)cc12`, the inhibition is 33.8% (active).
The same measure for `COc1cc(/C=N/N(C)S(=O)(=O)c2ccc(C)cc2)cc([N+](=O)[O-])c1O`: 30.5% (active); for `Cc1cc(NC(=S)N(Cc2ccc(Br)cc2)Cc2ccc(C(=O)O)cc2)ccc1Cl`: 1.23%; for `Cc1nn(-c2ccccc2)c(Cl)c1CN(C(=O)CCl)c1ccc(Cl)cc1`: 21.7%.
The same measure for `CC(C)C1Nc2c(O)cc(Cl)c([N+](=O)[O-])c2C2C=CCC21` (stereo not drawn): 39.4% (active); for `O=C(c1cc([N+](=O)[O-])ccc1N1CCN(S(=O)(=O)c2ccc(Cl)c(Cl)c2)CC1)N1CCOCC1`: 27.3% (active); for `O=C(NNC(=S)NC(=O)C12CC3CC(CC(C3)C1)C2)c1ccncc1`: 38.2% (active).
Turning to `CC(=O)C[C@H](O)CC(=O)[C@H]1OC(=O)CCCCCCCCc2ccccc21`, the inhibition is 31.4% (active).
As to `COc1ccccc1NC(=O)COC(=O)C12CC3CC(CC(Br)(C3)C1)C2`, the inhibition was 26.2% (active).
The same measure for `Cc1ccc(SCC(=O)NC(C)c2ccccc2)cc1` (stereo not drawn): 21%.
`O=C1OC(c2ccccc2)=N/C1=C/c1cccc(OC(=O)c2cccs2)c1`: the inhibition was 15.5%.
The same measure for `CC(C)CC(C(=O)O)N1C(=O)C2C3CC(C2C1=O)C1C(c2ccccc2)c2sc(=O)[nH]c2SC31` (stereo not drawn): 39.3% (active); for `N#CC1(C#N)CC(C=O)=C(N)C1(C#N)CC(=O)C12CC3CC(CC(C3)C1)C2` (stereo not drawn): 17.2%.
Regarding `O=C(NCc1cccnc1)C(=O)Nc1nc(C23CC4CC(CC(C4)C2)C3)cs1`, the inhibition is 23.7%.
For `Cc1cc(-c2ccccc2)c2ccc(NC(=O)C(C)(C)C)nc2n1`, the inhibition is 23.8%.
The same measure for `O=C(O)c1ccc(NS(=O)(=O)c2ccc(Cl)c(Cl)c2)cc1O`: 20.1%; for `O=C(NNC(=O)C1CCN(S(=O)(=O)c2ccc(Cl)cc2)CC1)c1ccccc1`: 24%; for `Cc1ccc(S(=O)(=O)N2[C@@H](c3ccc(Br)cc3)C(C(=O)O)=CC[C@H]2c2ccc(Cl)c(Cl)c2)cc1`: 85.2% (active).
`Cc1ccc(OCCC(=O)OCC(=O)NC2CCCC(C)C2C)cc1` (stereo not drawn): the inhibition was 21.5%.
